Compounds with a hit are over-represented: about 3.1% of the library has one in this group of screens.
Mot1-301 SUMO: inhibitors of SUMOylation pathway: yeast Mot1-301 growth rescue; AID 2716; growth rescue, % at 18.8 µM; 320,000 tested, 1% active; S. cerevisiae Mot1-301 growth rescue, ATP luminescence, 38.5C; percent above DMSO median, 100 means doubled;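 active means every valid replicate shows activation above 250% relative to neutral control wells; inactive means the rest, any valid replicate at or below 250%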;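 further: OY570 slx delta 5 strain wells were the positive control but not used for scaling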
ATG4B inh: blocks human ATG4B protease cleavage of LC3 substrate. 340,000 tested, 0.51% active. AID 504462. Q9Y4P1. ATG4B cleavage of LC3-PLA2, NBD-HPC fluorescence, 1 h. inhibition, % at 8.33 µM; in the data active means inhibition above about 40%
Target sequence (Q9Y4P1 whole entry, looked up): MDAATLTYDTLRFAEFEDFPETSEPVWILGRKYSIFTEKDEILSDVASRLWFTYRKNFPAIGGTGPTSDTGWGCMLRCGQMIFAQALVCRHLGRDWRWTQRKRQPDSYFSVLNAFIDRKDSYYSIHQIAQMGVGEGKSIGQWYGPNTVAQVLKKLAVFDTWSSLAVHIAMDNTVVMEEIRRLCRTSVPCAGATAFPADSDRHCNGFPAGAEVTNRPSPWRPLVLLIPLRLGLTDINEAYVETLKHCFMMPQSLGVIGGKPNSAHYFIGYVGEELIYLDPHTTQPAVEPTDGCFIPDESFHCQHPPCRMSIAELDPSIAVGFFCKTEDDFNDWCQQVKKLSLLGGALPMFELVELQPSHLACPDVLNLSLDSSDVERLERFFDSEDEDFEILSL
Calb FLC: affects C. albicans growth with fluconazole. 300,000 tested, 0.57% active. AID 1979. C. albicans CaCi-2 (fluconazole-resistant clinical isolate) + fluconazole, Alamar Blue growth, 48 h. growth inhibition, % (concentration not given with the values);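 active means growth inhibition above about 58% in most replicates, limit read from the data, passing the limit was not always enough; inconclusive means exactly half the replicates above a set limit; inactive means most replicates below a set limit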;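 further: all wells also contain fluconazole at 8 µg/ml as a sub-toxic cotreatment; 0% = median of DMSO wells and 100% = median of geldanamycin control wells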
NadD block: NadD (S. aureus) enzyme inhibition | AID 602399 | 360,000 tested, 0.78% active | inhibition, % at 20 µM | purified NadD enzyme, colorimetric absorbance read-out; in the data active means inhibition above about 26%
FAS-TE inh: blocks the thioesterase domain of human fatty acid synthase; P49327; recombinant FAS-TE, OMFH fluorogenic substrate, fluorescence endpoint; inhibition, % at 15 µM; 360,000 tested, 0.67% active; AID 602261;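 active means compounds whose normalised, plate-corrected inhibition of enzyme fluorescence in the single-dose primary screen is 50% or more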;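 further: 0% = DMSO with enzyme and 100% = substrate without enzyme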
NadD conf: NadD (S. aureus) inhibition, single concentration confirmation; shares compounds with NadD block; purified S. aureus NadD, colorimetric enzyme assay; inhibition, % at 20 µM; 2,000 tested, 13% active; in the data active means inhibition mostly above about 42%, no sharp cut-off; inactive means mostly below about 42%
The depositor's hits bear a star; i = inactive; ? = inconclusive; / = not tested or not shown.

SMILES	Mot1-301 SUMO	ATG4B inh	Calb FLC	NadD block	FAS-TE inh	NadD conf
Cc1c(/C=N/NC(=O)CNc2ccccc2)c2ccccn2c1C(=O)c1ccc(Cl)cc1	-7	6	-2	36*	33	17
O=c1[nH]c(C2CCN(S(=O)(=O)c3ccc(C(F)(F)F)cc3)CC2)nc2c1nnn2Cc1cccc(F)c1	0	-3	33	31*	-28	20
COC(=O)c1c(NC(=O)C2SC(=NC3CCCCC3)C(C(N)=O)=C2N)sc2c1CCCC2 (stereo not given)	-12	6	24	38*	23	7
CCOc1ccc(-c2nnc(NC(=O)c3ccc(OCC(C)C)c(OC)c3)o2)cc1	0	4	?	37*	-28	5
O=C(Nc1ccn(CCCNCc2ccccc2)c(=O)n1)OCc1ccccc1	/	-5	/	0	-5	/
O=C(Nc1cccc(Cl)c1)c1cccc(Oc2ccc([N+](=O)[O-])cc2Cl)c1	-17	-3	-6	3	25	/
COc1cc(NS(=O)(=O)c2ccc(NC(=S)NC(=O)c3sc4ccccc4c3Cl)cc2)ncn1	7	2	/	50*	-12	14
O=c1[nH]c(C2CCN(S(=O)(=O)c3ccc4c(c3)OCCO4)CC2)nc2c1nnn2Cc1c(F)cccc1Cl	5	-6	11	33*	24	30
O=C(Nc1ccc(Nc2ccccc2)cc1)c1ccc(Cl)c([N+](=O)[O-])c1	90	5	12	0	36	/
COC(=O)C1=C(O)/C(=C\c2ccc(CNC(=O)C(=O)Nc3ccc(C)cc3)o2)N=C1C	-17	2	5	32*	-1	8
Nc1nc(N)c(C=Nc2ccc(Br)cc2)c(Nc2ccc(Br)cc2)n1	-18	-2	6	36*	41	-5
O=c1cc(O)c2sc(Nc3ccc(Cl)c(F)c3)nc2[nH]1	i	14	7	38*	2	8
N#Cc1c(NC(=O)CSc2nnc(-c3ccco3)n2-c2ccccc2)sc2c1CCC2	-1	13	-19	41*	3	19
O=C(COC(=O)COc1cccc(Br)c1)Nc1ccc(F)cc1F	/	-50	/	-3	-5	/
CC1(C(=O)NC(=S)NNC(=O)c2ccncc2)CCCCC1	-19	-7	-5	1	-15	/
COc1cccc(COC(=O)Cc2ccc(S(=O)(=O)N3CCOCC3)s2)c1OC	-12	-37	/	-9	8	/
Clc1ccc(-c2ccc(-c3nn4c(-c5ccco5)nnc4s3)o2)cc1	-8	-5	-35	35*	20	9
CC(C)N(C)Cc1nnnn1CC(=O)N(C)Cc1ccc(F)cc1	0	8	6	-1	-4	/
COc1ccc(-c2c/c(=N\c3nc(-c4ccccc4)c(C)s3)c3ccccc3o2)cc1O	/	-9	-3	39*	21	18
COc1ccccc1/C=C/C=N/n1c(-c2cc(-c3ccccc3)n[nH]2)n[nH]c1=S	0	15	-2	36*	19	33
O=C1CC(c2ccco2)Cc2nc(Nc3nc(-c4ccccc4)c4ccccc4n3)ncc21 (stereo not given)	10	1	11	57*	7	32
COc1cc2c(cc1NC(=O)Nc1ccc(C)cc1)oc1ccccc12	85	12	1	6	29	/
COc1ccc(/C=C2\N=C(c3ccc(C)cc3)OC2=O)cc1	-1	-2	1	9	12	/
CC1CCN(S(=O)(=O)c2ccc3c(c2)c(=O)c(C(=O)N2CCOCC2)cn3C)CC1	16	-3	-10	-3	-13	/
O=C(Nc1ccccc1)OCC1COC(c2ccccc2)(c2ccccc2)O1 (stereo not given)	/	9	/	-1	35	/
SMILES	Mot1-301 SUMO	ATG4B inh	Calb FLC	NadD block	FAS-TE inh	NadD conf
Cc1nc(N2CCCCC2)c2c(-c3cccs3)csc2n1	8	-4	4	-4	19	/
COc1ccc(/C=c2/sc3n(c2=O)C(c2ccccc2OC)C2=C(N=3)c3ccccc3CC2)cc1O (stereo not given)	-5	0	16	53*	22	27
O[C@@H]([C@H](O)[C@H](O)CBr)[C@H](O)CBr	5	7	/	-2	-5	/
CC(=O)Nc1ccc(C(=O)N2CCCCC2c2cc(C(=O)Nc3cccc(C#N)c3)no2)cc1 (stereo not given)	/	/	/	3	1	/
CC[C@H](C)/C=C(C)/C=C/c1cc2c(cn1)C(=O)[C@@](C)(OC(C)=O)C(O)=C2Cl	/	/	/	13	0	/
O=C(N/N=C/c1ccc([N+](=O)[O-])o1)c1cn(-c2ccccc2)nc1-c1ccccc1	-9	5	10	31*	-10	19
O=C(NC(=S)N1CCCCC1CO)c1cc(Br)ccc1Cl (stereo not given)	/	-2	/	-6	-3	/
COc1cc(/C=C/c2ccc3cccc(O)c3n2)c(Br)cc1O	-6	/	15	28*	13	13
Cc1ccc(Cn2c(C(CO)Nc3nc(-c4ccc(Cl)c([N+](=O)[O-])c4)cs3)nc3ccccc32)cc1 (stereo not given)	-16	-4	22	51*	50	41
CCc1ccc(-n2c(C)cc(/C=N/NC(=O)c3ccncc3)c2C)cc1	4	-9	-11	7	-4	/
Cn1cc(/C=N/NC(=O)c2cc3cc(Br)ccc3o2)c2ccccc21	7	-9	-5	19	-6	/
OC(c1ccccc1)c1nc(-c2ccc(Cl)cc2)cs1 (stereo not given)	/	/	/	-4	18	/
O=C(Cn1c2ccccc2c(=O)c2ccccc21)N/N=C/c1ccc(N2CCCC2)c([N+](=O)[O-])c1	-8	-2	4	27	-38	/
COC(=O)Cn1c(=NC(=O)c2sc3ccccc3c2Cl)sc2cc(S(N)(=O)=O)ccc21	-5	-6	5	37*	4	7
Cc1cc(C(=O)NNC(=O)c2ccc(Cl)c(S(N)(=O)=O)c2)c(C)o1	-8	-4	/	-1	-4	/
O=C(Nc1ccc2nc(-c3ccco3)c(-c3ccco3)nc2c1)N1CCN(c2ccccn2)CC1	1	1	7	49*	5	49*
Cn1cc(S(=O)(=O)Nc2ccc3c(c2)OCCO3)cn1	-19	-5	-4	-5	-6	/
